# The full ranking holds about 33,000 sequences; the median of “E-score (-0.5 to 0.5)” is about -0.0059, and the highest 2% start at about 0.26. What follows is part of a selection rich in the highest values, with near analogues and random picks from the rest.
# Molecular target: T1, Cin5 (UniProt P40917)
# T1 sequence: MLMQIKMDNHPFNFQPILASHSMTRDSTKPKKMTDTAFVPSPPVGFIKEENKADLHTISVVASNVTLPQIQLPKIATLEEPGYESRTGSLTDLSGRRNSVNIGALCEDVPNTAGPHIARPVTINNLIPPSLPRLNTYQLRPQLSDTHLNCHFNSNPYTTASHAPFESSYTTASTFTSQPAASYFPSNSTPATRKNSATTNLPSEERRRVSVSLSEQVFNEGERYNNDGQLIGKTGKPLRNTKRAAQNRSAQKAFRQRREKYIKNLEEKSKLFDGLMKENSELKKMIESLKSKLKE
# Experiment: PBM E-score (8-mer binding enrichment) (E-score (-0.5 to 0.5)); higher = stronger / more preferred TF binding
# Conditions: protein concentration: 100 nM; construct: GST-full length
# Description: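 Universal 'all 10-mer' protein binding microarrays (Agilent AMADID 015681) probed with GST-tagged S. cerevisiae TFs (full-length or DBD) made by in vitro transcription/translation (PURExpress), about 100-200 nM. Bound TF was detected with fluorescent anti-GST. Each ungapped 8-mer (which stands for itself and its reverse complement) is scored by the PBM enrichment score (E-score), a modified Wilcoxon-Mann-Whitney statistic from -0.5 to +0.5, computed with the Universal PBM Analysis Suite. Scale: above 0.35 generally sequence-specific binding.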
row,Sequence,PBM E-score
1,ATAAGAAT,0.224
2,TAATAACA,0.146
3,ATGCATCA,0.287
4,TTAATCAA,0.166
5,TATCAACA,0.108
6,CAGTCCGA,-0.0341
7,GTATCATA,0.274
8,GCTCTATA,-0.0373
9,TCCACTAA,0.0246
10,GACCGCCA,-0.0859
11,CGGCTTAC,0.358
12,CTTAATAC,0.191
13,CTAATTTA,0.158
14,GACTGCCC,-0.188
15,CCTTGCAC,-0.0869
16,AATATATT,0.363
17,CATATAGG,0.0225
18,AAAAAATA,0.213
19,AGTAATCG,0.262
20,ACTAACAT,0.192
21,CTACGAAA,-0.0568
22,AAATCCAT,0.312
23,AATGTAAG,0.319
24,ACTAAGCA,0.241
25,AGGGCCAA,-0.313

row,Sequence,PBM E-score
1,CTGATGTC,0.184
2,ACAAGACT,-0.039
3,GACGTAAA,0.103
4,AATTACCA,0.187
5,AAGCAAGC,0.0852
6,GCGCGGCC,-0.0214
7,CTTGCACC,0.0355
8,AAGCACTC,-0.0467
9,AATACAAG,0.294
10,CTAATCAC,0.248
11,GTACGTAC,-0.00455
12,CCAGCGCA,-0.132
13,CTTGTTAC,-0.0236
14,ATAGGGCA,-0.0914
15,AAGTAACG,-0.0154
16,CGCGATTC,0.124
17,AACCCATA,0.29
18,AATATAGC,0.0896
19,CATGACAA,0.0097
20,ATTACAAT,0.153
21,TCGAAGAA,0.014
22,ACCCTGGA,-0.243
23,AGGAGACC,-0.201
24,CGACACCC,-0.0488
25,GGCCCAAC,-0.0745

row,Sequence,PBM E-score
1,AATTATAC,0.208
2,AGGTATAT,0.193
3,CTCCATTA,-0.0341
4,AATGCTGA,0.118
5,GTTATACA,0.181
6,ACTTTTAC,0.273
7,AATAGATA,0.269
8,CCCGTTCA,-0.0227
9,CTGTAGCA,-0.13
10,CATGATTC,-0.0303
11,CACGATAG,0.139
12,GGACCTAA,-0.0416
13,CTGACATA,0.153
14,ATTCCGCC,0.215
15,CGTATGAA,0.188
16,CGTAACCA,0.192
17,GTTATAGA,-0.0531
18,CAAGCTGA,0.233
19,GTTAGTCA,0.0867
20,AAGTAGAG,-0.126
21,AGAGTTAA,0.0368
22,AGACCCAG,-0.097
23,AAATGGAA,0.0906
24,TTATTAAA,0.278
25,CGGGGAAG,-0.0981

row,Sequence,PBM E-score
1,GTTATTAA,0.214
2,AAATAATT,0.301
3,ACGTAAGA,0.347
4,AGACAGAT,0.277
5,CGGAATGA,0.146
6,ATCTGCGA,0.00217
7,ATTATCTG,0.152
8,GATAATCC,0.17
9,GATAAGCC,0.0299
10,ATTCCACG,0.0808
11,ATCAAGCA,0.114
12,CCGCCCCA,0.109
13,ACCGGCGC,0.0762
14,ACCACAAG,-0.117
15,CCGGGACG,-0.162
16,AATACGTA,0.313
17,GAATCCTA,0.0175
18,ACATTATG,0.106
19,AATTTATC,0.27
20,CAGGCAAA,-0.00195
21,AACTTTAT,0.123
22,GGGACATA,0.0818
23,AATTTTTC,0.057
24,AATTACGT,0.278
25,CACGGCCA,-0.145

row,Sequence,PBM E-score
1,AAATTCCA,0.295
2,CCCCACCC,0.153
3,ACCAATAG,-0.123
4,TGCTGCCA,-0.0641
5,ACCCTCAT,-0.136
6,GGCCAGAC,-0.24
7,AACAGTCA,-0.041
8,CCTAACCC,-0.302
9,ACCCCTCT,-0.17
10,AAAAAACG,0.125
11,ACTTAATC,0.133
12,CAAGAACA,-0.0469
13,ACGGAAAA,0.161
14,ATAAGAAC,0.31
15,ATACTACA,0.285
16,GTAATATA,0.323
17,AAATAACA,0.171
18,CCATTACG,0.0601
19,TGGGGTAA,0.0776
20,GCCTCCTA,-0.264
21,AGTGATTA,0.275
22,ATCGTAAC,0.0852
23,GAATGATA,0.291
24,AATGCGGT,-0.0647
25,ACTTAATA,0.26

row,Sequence,PBM E-score
1,GAATTATA,0.101
2,AATTATTA,0.242
3,ATGTCCAA,0.0429
4,GCATAAAC,0.115
5,CGACGTCC,0.0493
6,AATTCACA,0.258
7,ATAATTTG,0.208
8,GACATAAC,0.276
9,CCTTAACG,-0.0146
10,GCAGCAAC,-0.0419
11,GAACTGGC,-0.125
12,ATTATCTC,0.306
13,GCAGTACC,-0.0675
14,TATATATA,0.369
15,CTGTGACC,0.0399
16,CCCCGGTC,-0.2
17,ATAAATTA,0.349
18,CAATATTG,0.205
19,ATAATCGC,0.187
20,CTTGCTTA,0.229
21,ATTAATCG,0.228
22,ATGGAACA,-0.0505
23,CTTGTTTC,0.0494
24,ACCCCGGA,-0.00022
25,CGCGCTAC,0.029

row,Sequence,PBM E-score
1,ATCAAACA,0.274
2,GTATAATA,0.253
3,AAAAGGAC,0.0428
4,ATACGTAG,0.116
5,ACAATACA,0.144
6,CGTGGAAG,0.129
7,CGATGCGC,0.0485
8,GAAGCGAA,-0.0046
9,TCTAATAA,0.0206
10,ATGGTAGG,-0.0925
11,ATTGCGTC,0.128
12,ACGCGCGC,0.158
13,CATGATGA,0.173
14,AATATAGT,0.315
15,TAATAAAA,0.235
16,CGTAGACG,-0.217
17,TGATTAAA,0.0915
18,CATCCCGA,0.0504
19,ATGCGCAA,0.128
20,ATTGGGTG,0.282
21,ATAATATG,0.289
22,CCGGTACA,-0.00292
23,AAGAGAAT,0.261
24,ATGATGTG,0.145
25,CACGGGAC,-0.118

# From the supplement of paper PMC3334620
